# Only a selection was taken, and the strongest signals are over-represented in it overall.
# B1: Surfactant Protein D (Human); Neck + Carbohydrate Recognition Domain (NCRD) (Homo sapiens) (protein)
# chain: MLLFLLSALVLLTQPLGYLEAEMKTYSHRTMPSACTLVMCSSVESGLPGRDRDGREGPRGEKGDPGLPGAAGQAGMPGQAGPVGPKGDNGSVGEPGPKGDTGPSGPPGPPGVPGPAGREGALGKQGNIGPQGKPGPKGEAGPKGEVGAPGMQGSAGARGLAGPKGERGVPGERGVPGNTGAAGSAGAMGPQGSPGARGPPGLKGDKGIPGDKGAKGESGLPDVASLRQQVEALQGQVQHLQAAFSQYKKVELFPNGQSVGEKIFKTAQFVKPFTEAQLLCTQAGGQLASPRSAAENAALQQLVVAKNEAAFLSMTDSKTEGKFTYPTGESLVYSNWAPGEPNDDGGSEDCVEIFTNGKWNDRACGEKALVVCEF
# What was measured:
# Experiment in all cases: glycan array binding signal (z-score within array); higher = stronger binding
# Conditions in all cases: glycan notation: IUPAC condensed, linker removed; mutation: R349A
# [1] = target: Fuc(a1-2)Gal(b1-4)GlcNAc
# Summary of the method: (§1)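 Glycan array binding is given as a within-array Z-score, which can be read as non-binding when negative. The arrays, 3228 of them, came from the Consortium for Functional Glycomics database and were retained only where the protein sequence was available. Z-scores were averaged across arrays of the same protein sequence at different concentrations or buffers and across linkers.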
# [2] = target: Fuc(a1-2)Gal(b1-4)GlcNAc(b1-3)Gal(b1-4)GlcNAc
# Summary of the method: as §1
# [3] = target: Fuc(a1-2)[GalNAc(b1-3)]Gal
# Summary of the method: as §1
# [4] = target: Fuc(a1-3)[Gal(b1-4)]GlcNAc(b1-3)Gal(b1-3)[Fuc(a1-4)]GlcNAc
# Summary of the method: as §1
# [5] = target: Gal(b1-3)GalNAc
# Summary of the method: as §1
# [6] = target: Gal(b1-3)GalNAc(b1-4)[Neu5Ac(a2-3)]Gal(b1-4)Glc
# Summary of the method: as §1
# [7] = target: Gal(b1-3)[Fuc(a1-4)]GlcNAc(b1-3)Gal(b1-4)GlcNAc
# Summary of the method: as §1
# [8] = target: Gal(b1-4)GlcNAc(b1-3)[GlcNAc(b1-6)]Gal(b1-4)GlcNAc
# Summary of the method: as §1
# [9] = target: Gal3S(b1-4)Glc
# Summary of the method: as §1
# [10] = target: Gal3S6S(b1-4)GlcNAc
# Summary of the method: as §1
# [11] = target: Gal3S6S(b1-4)GlcNAc6S
# Summary of the method: as §1
# [12] = target: Gal6S(b1-4)Glc6S
# Summary of the method: as §1
# [13] = target: GlcNAc(b1-2)Man(a1-3)[GlcNAc(b1-2)Man(a1-6)]Man(b1-4)GlcNAc(b1-4)GlcNAc
# Summary of the method: as §1
# [14] = target: GlcNAc(b1-3)Gal
# Summary of the method: as §1
# [15] = target: GlcNAc(b1-4)GlcNAc(b1-4)GlcNAc
# Summary of the method: as §1
# [16] = target: GlcNAc(b1-4)GlcNAc(b1-4)GlcNAc(b1-4)GlcNAc(b1-4)GlcNAc
# Summary of the method: as §1
# [17] = target: GlcNAc(b1-4)[GlcNAc(b1-6)]GalNAc
# Summary of the method: as §1
# [18] = target: Man(a1-2)Man(a1-2)Man(a1-6)[Man(a1-3)]Man
# Summary of the method: as §1
# [19] = target: Man(a1-2)Man(a1-3)Man
# Summary of the method: as §1
# [20] = target: Man(a1-2)Man(a1-3)[Man(a1-2)Man(a1-6)]Man(a1-6)[Man(a1-2)Man(a1-2)Man(a1-3)]Man
# Summary of the method: as §1
# [21] = target: Man(a1-3)[Man(a1-6)]Man(a1-6)[Man(a1-2)Man(a1-3)]Man(b1-4)GlcNAc(b1-4)GlcNAc
# Summary of the method: as §1
# [22] = target: Neu5Ac(a2-3)Gal(b1-4)GlcNAc(b1-2)Man(a1-3)[GlcNAc(b1-2)Man(b1-4)GlcNAc(b1-2)Man(a1-6)]Man(b1-4)GlcNAc(b1-4)GlcNAc
# Summary of the method: as §1
# [23] = target: Neu5Ac(a2-3)Gal(b1-4)[Fuc(a1-3)]GlcNAc(b1-3)Gal(b1-4)[Fuc(a1-3)]GlcNAc(b1-3)Gal(b1-4)[Fuc(a1-3)]GlcNAc
# Summary of the method: as §1
# [24] = target: Neu5Ac(a2-6)GalNAc
# Summary of the method: as §1
# [25] = target: Neu5Ac(a2-8)Neu5Ac(a2-8)Neu5Ac(a2-3)[GalNAc(b1-4)]Gal(b1-4)Glc
# Summary of the method: as §1
binder,measurement,setting,value
B1,glycan array binding signal (z-score),[1],-0.584
same,glycan array binding signal (z-score),[2],-0.301
same,glycan array binding signal (z-score),[3],-0.782
same,glycan array binding signal (z-score),[4],-0.667
same,glycan array binding signal (z-score),[5],-0.459
same,glycan array binding signal (z-score),[6],0.216
same,glycan array binding signal (z-score),[7],0.257
same,glycan array binding signal (z-score),[8],-0.419
same,glycan array binding signal (z-score),[9],0.892
same,glycan array binding signal (z-score),[10],2.25
same,glycan array binding signal (z-score),[11],3.32
same,glycan array binding signal (z-score),[12],3.96
same,glycan array binding signal (z-score),[13],-0.653
same,glycan array binding signal (z-score),[14],-0.71
same,glycan array binding signal (z-score),[15],3.19
same,glycan array binding signal (z-score),[16],0.258
same,glycan array binding signal (z-score),[17],-0.577
same,glycan array binding signal (z-score),[18],-0.532
same,glycan array binding signal (z-score),[19],0.578
same,glycan array binding signal (z-score),[20],4.48
same,glycan array binding signal (z-score),[21],7.39
same,glycan array binding signal (z-score),[22],0.008
same,glycan array binding signal (z-score),[23],-0.593
same,glycan array binding signal (z-score),[24],0.373
same,glycan array binding signal (z-score),[25],-0.579
